# Laboratory results published in the OligoGym collection.
# Tests used:
# Experiment in all cases: pooled miR-30 sensor sort-seq; sequence = guide strand
# Conditions in all cases: shRNA
# SERPINE2 = biological target: SERPINE2
# SERPINB7 = biological target: SERPINB7
# SEMA6D = biological target: SEMA6D
# SENP1 = biological target: SENP1
# SEZ6L = biological target: SEZ6L
# SH3YL1 = biological target: SH3YL1
# SIRT4 = biological target: SIRT4
# SIRT7 = biological target: SIRT7
# SIX1 = biological target: SIX1
# Further: reference of the scale not given here.
sequence,measurement,setting,value
TATTTTTGCAAAATTTGCCTTT,sensor-assay potency score (higher = more potent),SERPINE2,-0.263
TACTTAGAGGTCATTCGCCTTG,sensor-assay potency score (higher = more potent),SERPINB7,-0.685
TACTTTTTCAATGTCATCCATG,sensor-assay potency score (higher = more potent),SEMA6D,-0.449
TATCAGTTAATTTATGACCTTT,sensor-assay potency score (higher = more potent),SENP1,0.136
TTGATTGGTCTGTCTTTGGTAA,sensor-assay potency score (higher = more potent),SENP1,-0.497
TTGGAGAAGCTCACACTGCAGA,sensor-assay potency score (higher = more potent),SEZ6L,-0.466
TCCAGATACAATCTTCACCTTC,sensor-assay potency score (higher = more potent),SEZ6L,-0.983
TACTGGAACTAAGACATCGAGA,sensor-assay potency score (higher = more potent),SENP1,-0.808
TAATATTACGTCTAGTGTCTTC,sensor-assay potency score (higher = more potent),SERPINB7,-0.265
ATTTCCTTGATTGTCATCCATC,sensor-assay potency score (higher = more potent),SERPINB7,-1.25
TAATAGACTGCAGAACATCAAA,sensor-assay potency score (higher = more potent),SEMA6D,-1.03
TTGATGAATCAAACATGTCAGT,sensor-assay potency score (higher = more potent),SERPINE2,-0.681
TTAATATTTTACCAACTCCATT,sensor-assay potency score (higher = more potent),SERPINE2,-1.64
TTCACTGAGAACTTCATCCTGA,sensor-assay potency score (higher = more potent),SENP1,0.885
TTGTCAATCATATCCCTGGTTT,sensor-assay potency score (higher = more potent),SERPINE2,-0.515
TTCTACAATATTACTTCCTGTG,sensor-assay potency score (higher = more potent),SERPINB7,-0.132
TTGGGTGGTAGCTCTTTCCGAC,sensor-assay potency score (higher = more potent),SEMA6D,-0.271
ATTCTTAACAAACACGGCGTTA,sensor-assay potency score (higher = more potent),SERPINE2,-0.703
TATTGCAAGAGTATTCTGCAGG,sensor-assay potency score (higher = more potent),SENP1,-0.448
TAGAGTTTGAATATCTTTGCGT,sensor-assay potency score (higher = more potent),SENP1,0.243
TGTACTAACATGTCGCCTCTGA,sensor-assay potency score (higher = more potent),SENP1,0.2
TTCTTCTCTATCTTGAACTGAG,sensor-assay potency score (higher = more potent),SERPINB7,-0.146
AACAGTAACAGGAATCTCCTTT,sensor-assay potency score (higher = more potent),SENP1,-0.105
TACAGCTGTGAACTTGGGCAGG,sensor-assay potency score (higher = more potent),SERPINE2,-0.9
TTATCTGAGTAATAGCTTGGAT,sensor-assay potency score (higher = more potent),SENP1,0.0199
TATTTTAGTGAATACATGCATT,sensor-assay potency score (higher = more potent),SERPINE2,-0.736
TAAGATTTGTGCATCATCCTTG,sensor-assay potency score (higher = more potent),SERPINB7,1.22
TACAGTGTTCCAGCCATCCTGC,sensor-assay potency score (higher = more potent),SERPINE2,-0.935
AACAGAAACACTTGCATCGAGT,sensor-assay potency score (higher = more potent),SERPINE2,-0.757
TAGAAGAGTTTCCATATCCTGA,sensor-assay potency score (higher = more potent),SERPINB7,0.0524
TTGAACTGTCTCTTCTGCTGTA,sensor-assay potency score (higher = more potent),SENP1,0.936
TTCCTCAGTACAGTGTTCCAGC,sensor-assay potency score (higher = more potent),SERPINE2,-0.117
TTTACTTCGCTCCATCAGCATA,sensor-assay potency score (higher = more potent),SENP1,-1.5
TTTTCTACAATATTACTTCCTG,sensor-assay potency score (higher = more potent),SERPINB7,0.325
TTGATTGTCATCCATCTCTCTG,sensor-assay potency score (higher = more potent),SERPINB7,-0.525
TTGTCCTTCATTTTCATACTTT,sensor-assay potency score (higher = more potent),SH3YL1,-0.366
TTTTCTGACCTGTAGTCTGGTA,sensor-assay potency score (higher = more potent),SIRT4,-0.377
TTCTGAAGCAGTGTCCACACTC,sensor-assay potency score (higher = more potent),SIRT7,-0.449
TACAAGTGTCCCTAGTCGCTGC,sensor-assay potency score (higher = more potent),SIX1,0.379
ATGTTCAGTATTGCAATCGGGA,sensor-assay potency score (higher = more potent),SIRT4,-1.33
TTCTGCACAGCGACTTCCGACT,sensor-assay potency score (higher = more potent),SIRT7,-1.07
TTAAGCTTGAGATCGCTGTTGG,sensor-assay potency score (higher = more potent),SIX1,0.117
TGAAGCAGTGTCCACACTCCAT,sensor-assay potency score (higher = more potent),SIRT7,-1.07
TTCTGAGCTGGACATGAGCGGC,sensor-assay potency score (higher = more potent),SIX1,-1.35
TTGAACGCAGGTTGGGACCTGA,sensor-assay potency score (higher = more potent),SIRT4,0.0552
